# Screens from PubChem.
# IDE exosite FP – exo-site inhibitors of human insulin-degrading enzyme; P14735; purified IDE, FL-6b probe fluorescence polarization; stronger effect = lower value; z-score at 20 µM; hit rate 6.3% among 17,000;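 active = z-score of -3 or lower, meaning strong loss of probe binding signal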;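 note: His-tagged human IDE residues 42-1019 made in E. coli with 30 nM FL-6b probe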
# Target sequence (P14735 42-1019 limits assumed): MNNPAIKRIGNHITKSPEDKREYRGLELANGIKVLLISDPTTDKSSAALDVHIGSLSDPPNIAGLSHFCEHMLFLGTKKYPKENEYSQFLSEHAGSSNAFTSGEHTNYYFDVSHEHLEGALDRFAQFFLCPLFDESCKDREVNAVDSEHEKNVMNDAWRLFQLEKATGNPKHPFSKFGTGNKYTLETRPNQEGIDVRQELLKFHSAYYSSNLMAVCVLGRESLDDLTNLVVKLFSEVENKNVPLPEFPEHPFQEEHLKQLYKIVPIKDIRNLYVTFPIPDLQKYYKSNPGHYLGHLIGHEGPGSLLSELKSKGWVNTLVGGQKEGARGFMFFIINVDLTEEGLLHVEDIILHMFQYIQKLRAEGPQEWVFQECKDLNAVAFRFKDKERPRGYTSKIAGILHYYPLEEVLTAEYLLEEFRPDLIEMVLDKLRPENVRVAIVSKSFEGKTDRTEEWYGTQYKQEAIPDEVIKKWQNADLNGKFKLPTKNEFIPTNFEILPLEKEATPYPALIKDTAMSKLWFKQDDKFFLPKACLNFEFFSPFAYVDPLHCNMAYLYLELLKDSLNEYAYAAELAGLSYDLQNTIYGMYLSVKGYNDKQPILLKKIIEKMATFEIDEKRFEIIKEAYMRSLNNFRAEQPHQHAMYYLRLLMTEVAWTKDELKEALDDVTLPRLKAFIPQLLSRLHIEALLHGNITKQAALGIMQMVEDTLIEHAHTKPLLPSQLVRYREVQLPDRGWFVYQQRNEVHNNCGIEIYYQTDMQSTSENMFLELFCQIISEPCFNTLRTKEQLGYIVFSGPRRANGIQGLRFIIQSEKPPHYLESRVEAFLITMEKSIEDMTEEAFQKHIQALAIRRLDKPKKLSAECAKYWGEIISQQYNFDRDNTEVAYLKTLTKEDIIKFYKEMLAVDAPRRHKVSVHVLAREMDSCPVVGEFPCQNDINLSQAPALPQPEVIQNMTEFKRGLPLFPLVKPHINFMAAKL
# An asterisk follows results filed as active; ! = a repeat was not active. This is one part of a sample in which hits are shown more often than they occur.
SMILES,IDE exosite FP
CN(C)CC(=O)N1[C@H](CO)[C@@H](c2ccc(-c3ccccc3F)cc2)[C@@H]1C#N,-3.4*
CC(C)NC(=O)N1CCCCN2[C@H](CO)[C@@H](c3ccc(C#Cc4ccccc4F)cc3)[C@H]2C1,-10*
COCC(=O)N1CCCCN2[C@H](C1)[C@H](c1ccc(-c3ccccc3)cc1)[C@@H]2CO,-0.42
Cc1ccccc1-c1ccc(C2[C@H]3CNC[C@@H]2N3S(=O)(=O)c2cccc(F)c2)cc1 (stereo partly specified),-3.4*!
CCC(=O)N1CCCCN2[C@H](CO)[C@@H](c3ccc(C#Cc4ccccc4F)cc3)[C@H]2C1,1.8
CCC(=O)N1CC(=O)N2[C@H](CO)[C@H](c3ccc(C#CCC(C)C)cc3)[C@H]2C1,-0.069
COc1ccc(CN2CC3(C2)[C@H](c2ccccc2)[C@@H](CO)N3CC2CCCC2)cc1,0.053
CCCC#Cc1ccc([C@H]2[C@@H](CO)N3C(=O)CN(S(=O)(=O)c4ccccc4C)C[C@H]23)cc1,-1.7
Cc1ccccc1-c1ccc([C@@H]2[C@H]3CN(C(=O)c4cccnc4)CCCCN3[C@H]2CO)cc1,-7.3*
COc1ccc(C#Cc2ccc([C@H]3[C@@H](CO)N4CCCCN(C)C[C@H]34)cc2)cc1,2
N#C[C@H]1[C@H](c2ccc(-c3ccccc3F)cc2)[C@H](CO)N1C(=O)c1ccccn1,-3.1*
COc1ccc(C#Cc2ccc([C@H]3[C@H](CO)N4CCCCN(C(=O)Nc5ccccc5F)C[C@@H]34)cc2)cc1,2.3
C/C=C/c1ccc([C@H]2[C@@H](CO)N3CCCCN(C(=O)Nc4ccccc4F)C[C@@H]23)cc1,-0.84
CCS(=O)(=O)N1Cc2cc(C(=O)N(C)C)nc(-c3cccc(-c4ccc(C#N)cc4)c3)c2[C@@H]1CCO,1.4
COCC(=O)NC[C@@H]1[C@@H](c2ccc(-c3ccccc3)cc2)[C@@H](CO)N1C(C)=O,-1.7
CN(C)CC#Cc1ccc([C@@H]2[C@@H](CO)N3C(=O)CN(C(=O)c4ccc(F)cc4)C[C@@H]23)cc1,0.55
Cc1ccccc1-c1ccccc1[C@H]1[C@@H](C#N)N(C(=O)c2cccc(F)c2)[C@H]1CO,2.6
N#C[C@H]1[C@@H](c2ccccc2-c2cccc(F)c2)[C@@H](CO)N1C(=O)c1cccnc1,-0.19
OC[C@@H]1[C@@H](c2ccc(-c3ccccc3F)cc2)[C@H]2CN(Cc3cncnc3)CCCCN12,0.86
CCCC#Cc1ccc([C@H]2[C@@H](CO)N3C(=O)CN(C(=O)NCCC)C[C@@H]23)cc1,3.6
CCC(=O)N1CC2(CN(C(C)=O)C2)c2c([nH]c3cc(OC)ccc23)[C@@H]1CO,1.1
Cc1cccc(-c2ccc([C@@H]3[C@H]4CN(C(=O)c5ccc6c(c5)OCO6)CCCCN4[C@H]3CO)cc2)c1,1.5
CN1c2ccc(C#Cc3ccccc3F)cc2[C@H]2[C@H](CCN2C(=O)c2cnccn2)[C@H]1CO,1.3
CCS(=O)(=O)N1CC(=O)N2[C@H](C1)[C@H](c1ccc(C#Cc3cccc(F)c3)cc1)[C@@H]2CO,-5.4*
Cn1cnc(S(=O)(=O)N2CCCCN3[C@H](CO)[C@H](c4ccc(-c5ccccc5F)cc4)[C@@H]3C2)c1,-1.2
SMILES,IDE exosite FP
O=C(CC1CC1)N1CC(=O)N2[C@@H](CO)[C@@H](c3ccc(C#Cc4ccc(F)cc4)cc3)[C@@H]2C1,2.4
O=C(c1cnccn1)N1CC(=O)N2[C@H](CO)[C@@H](c3ccc(-c4ccccc4)cc3)[C@@H]2C1,-3
COc1cccc(-c2ccc([C@H]3[C@H]4CN(S(=O)(=O)c5cn(C)cn5)CCCCN4[C@H]3CO)cc2)c1,-0.71
COCC(=O)N1CC[C@@H]2[C@H]1c1cc(-c3cccc(F)c3)ccc1N(C)[C@H]2CO,1.5
C/C=C/c1ccc([C@@H]2[C@H]3CN(Cc4ccc(C)cc4)CC(=O)N3[C@H]2CO)cc1,2
COc1cccc(C(=O)Nc2ccc3c(c2)C(=O)N(C)[C@H]2CC[C@@H](CC(=O)N[C@@H](C)c4ccccc4)O[C@H]2CO3)c1,-3.3*
CCC(=O)N1CCCCN2[C@H](CO)[C@@H](c3ccc(C#Cc4cccnc4)cc3)[C@H]2C1,-2.4
O=C(NC1CCCC1)N1CCCCN2[C@H](CO)[C@@H](c3ccc(-c4cncnc4)cc3)[C@@H]2C1,-0.14
CCC(=O)N1CC(=O)N2[C@H](CO)[C@@H](c3ccc(-c4ccccc4C)cc3)[C@H]2C1,-4*
O=C(c1cnccn1)N1CC(=O)N2[C@H](CO)[C@@H](c3ccc(C#CC4CC4)cc3)[C@@H]2C1,-1.4
O=C(c1ccccc1)N1C[C@@H]2[C@H](c3ccccc31)[C@H](CO)N2Cc1ccccn1,1.9
O=C(Nc1ccc(F)cc1)N1CC(=O)N2[C@H](CO)[C@@H](c3ccc(-c4cccc(F)c4)cc3)[C@@H]2C1,-2.2
CN(C)C(=O)c1ccc(-c2ccc([C@H]3[C@H]4CN(C(=O)C5CC5)CCCCN4[C@H]3CO)cc2)cc1,2.2
Cc1noc(C)c1S(=O)(=O)Nc1ccc2c(c1)CC(=O)N([C@@H](C)CO)C[C@@H](C)[C@H](CN(C)Cc1ccc(Oc3ccccc3)cc1)O2,-2.5
C[C@@H]1CN([C@@H](C)CO)C(=O)c2cc(NC(=O)Cc3ccccc3)ccc2O[C@@H](C)CCCCO[C@H]1CN(C)Cc1ccncc1,2.2
O=C(Nc1ccccc1F)N1CCCCN2[C@@H](CO)[C@H](c3ccc(-c4cccnc4)cc3)[C@@H]2C1,-0.2
COc1cccc(NC(=O)N2CC(=O)N3[C@H](CO)[C@@H](c4ccc(Br)cc4)[C@H]3C2)c1,2.8
Cc1ccccc1-c1ccc(C2[C@H]3CNC[C@@H]2N3C(=O)Nc2ccc(C(F)(F)F)cc2)cc1 (stereo partly specified),-1.8
CC(=O)N1[C@H](CO)[C@H](c2ccccc2)[C@@H]1CNC(=O)CN1CCOCC1,-0.23
COc1ccc(C#Cc2ccc([C@H]3[C@@H](CO)N4C(=O)CN(C(C)=O)C[C@@H]34)cc2)cc1,3.9
O=C(C1CCOCC1)N1CC(=O)N2[C@H](CO)[C@@H](c3ccc(C#CC4CCCCC4)cc3)[C@H]2C1,0.64
CCS(=O)(=O)N1CC2(C1)[C@H](c1ccccc1)[C@@H](CO)N2Cc1ccc(F)cc1,0.73
N#C[C@@H]1[C@H](c2ccc(C#CC3CCCC3)cc2)[C@@H](CO)N1S(=O)(=O)c1ccccc1,2.4
C/C=C/c1ccc([C@H]2[C@@H](CO)N(CCC)[C@H]2CNC(=O)CN2CCOCC2)cc1,0.61
O=C(C1CCCC1)N1CC(=O)N2[C@H](CO)[C@@H](c3ccc(-c4ccccc4F)cc3)[C@H]2C1,2.8
SMILES,IDE exosite FP
N#C[C@@H]1[C@H](c2ccc(C#Cc3ccccc3F)cc2)[C@H](CO)N1C(=O)C1CC1,-2.4
C[C@@H]1CCCCO[C@H](CN(C)C(=O)CCC(F)(F)F)[C@@H](C)CN([C@@H](C)CO)C(=O)c2cc(NC(=O)C3CCCCC3)ccc2O1,0.52
CN(C)C(=O)c1ccc(-c2ccc([C@@H]3[C@@H](C#N)N(C(=O)C4CCOCC4)[C@H]3CO)cc2)cc1,3.9
COc1ccc(C[C@@H]2CCn3cc(nn3)COC[C@H](C)NC2=O)cc1,0.91
Cc1ccccc1-c1ccc([C@H]2[C@@H](CO)N3CCCCN(CC4CC4)C[C@H]23)cc1,-11*
CCS(=O)(=O)N1CCCCN2[C@H](CO)[C@H](c3ccc(-c4ccccc4)cc3)[C@H]2C1,0.63
O=C(c1ccccn1)N1CC(=O)N2[C@H](C1)[C@@H](c1ccc(C#Cc3ccccc3)cc1)[C@@H]2CO,-2.9
